{"source": "the supplement of paper PMC4022240", "binders": {"B1": {"name": "H3 5-17 Q T A R K Sph T G G Kme A P R (peptide)", "chain": "QTARKSTGGKAPR"}, "B2": {"name": "H3 5-17 Q T A Rme2s Kac S T G G K A P R (peptide)", "chain": "QTARKSTGGKAPR"}, "B3": {"name": "H3 5-17 Q T A Rme2s Kme S T G G K A P R (peptide)", "chain": "QTARKSTGGKAPR"}, "B4": {"name": "H3 5-17 Q T A R K Sph T G G Kme2 A P R (peptide)", "chain": "QTARKSTGGKAPR"}, "B5": {"name": "H3 5-17 Q T A R K S Tph G G Kme A P R (peptide)", "chain": "QTARKSTGGKAPR"}}, "test_in_all_cases": "peptide microarray binding signal (635 nm), min-max normalized on array (fraction of array maximum); higher = stronger binding", "settings_in_all_cases": "peptide region: H3 5-17", "key": {"[1]": {"biological_target": "T1, HaloTag-ATRX ADD domain (163-292)", "T1 chain": "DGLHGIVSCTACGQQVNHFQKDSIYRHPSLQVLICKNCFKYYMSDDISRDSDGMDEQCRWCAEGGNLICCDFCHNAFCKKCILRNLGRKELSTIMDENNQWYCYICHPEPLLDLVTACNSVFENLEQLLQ", "in_short": "(§1)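 Within each library, mean intensities of triplicate spots were min-max scaled to give the binding signal. The spots were histone 13-mer peptide–cellulose conjugates on nitrocellulose with a Cy3 tracer, blocked overnight at 4°C. They were then probed for 1 h at 4°C using biotin-labelled HaloTag reader fusions (10 nM to 1 μM) with streptavidin-Alexa Fluor 647 or rabbit histone antibodies (1:10,000 to 1:2,000) with anti-rabbit Alexa 647, and scanned at 635 nm for signal and 532 nm for misprints on an Axon GenePix 4000B.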"}, "[2]": {"biological_target": "HaloTag-ING2 PHD (mouse Ing2 200-280)", "in_short": "as §1"}, "[3]": {"biological_target": "anti-H3K4me3 antibody ab8580", "in_short": "as §1"}, "[4]": {"biological_target": "anti-H3K9me3 antibody ab8898", "in_short": "as §1"}, "[5]": {"settings": "peptide modifications: H3S10ph H3K14me1, binder concentration: 1:2,000 dilution"}, "[6]": {"settings": "peptide modifications: H3S10ph H3K14me1, binder concentration: 1:10,000 dilution"}, "[7]": {"settings": "peptide modifications: H3R8me2s H3K9ac, binder concentration: 1:2,000 dilution"}, "[8]": {"settings": "peptide modifications: H3R8me2s H3K9ac, binder concentration: 1:10,000 dilution"}, "[9]": {"settings": "peptide modifications: H3R8me2s H3K9me1, binder concentration: 1:2,000 dilution"}, "[10]": {"settings": "peptide modifications: H3R8me2s H3K9me1, binder concentration: 1:10,000 dilution"}, "[11]": {"settings": "peptide modifications: H3S10ph H3K14me2, binder concentration: 1:2,000 dilution"}, "[12]": {"settings": "peptide modifications: H3S10ph H3K14me2, binder concentration: 1:10,000 dilution"}, "[13]": {"settings": "peptide modifications: H3T11ph H3K14me1, binder concentration: 1:2,000 dilution"}, "[14]": {"settings": "peptide modifications: H3T11ph H3K14me1, binder concentration: 1:10,000 dilution"}}, "note": "± gives the standard deviation."}
{"binder": "B1", "values": [{"measurement": "peptide microarray binding signal", "setting": "[1]; peptide modifications: H3S10ph H3K14me1, binder concentration: 50 nM", "result": "0.00426 ± 0.0003"}, {"measurement": "peptide microarray binding signal", "setting": "[1]; peptide modifications: H3S10ph H3K14me1, binder concentration: 500 nM", "result": "0.007715 ± 7.2e-05"}, {"measurement": "peptide microarray binding signal", "setting": "[2]; peptide modifications: H3S10ph H3K14me1, binder concentration: 10 nM", "result": "0.00424 ± 0.00075"}, {"measurement": "peptide microarray binding signal", "setting": "[2]; peptide modifications: H3S10ph H3K14me1, binder concentration: 100 nM", "result": "0.0102 ± 0.0023"}, {"measurement": "peptide microarray binding signal", "setting": "[3]; [5]", "result": "0.000396 ± 7e-06"}, {"measurement": "peptide microarray binding signal", "setting": "[3]; [6]", "result": 0.000399}, {"measurement": "peptide microarray binding signal", "setting": "[4]; [5]", "result": "0.00077 ± 4.1e-05"}, {"measurement": "peptide microarray binding signal", "setting": "[4]; [6]", "result": "0.000404 ± 4.4e-06"}]}
{"binder": "B2", "values": [{"measurement": "peptide microarray binding signal", "setting": "[1]; peptide modifications: H3R8me2s H3K9ac, binder concentration: 50 nM", "result": "0.0102 ± 0.00014"}, {"measurement": "peptide microarray binding signal", "setting": "[1]; peptide modifications: H3R8me2s H3K9ac, binder concentration: 500 nM", "result": "0.0189 ± 0.00053"}, {"measurement": "peptide microarray binding signal", "setting": "[2]; peptide modifications: H3R8me2s H3K9ac, binder concentration: 10 nM", "result": "0.0344 ± 0.0018"}, {"measurement": "peptide microarray binding signal", "setting": "[2]; peptide modifications: H3R8me2s H3K9ac, binder concentration: 100 nM", "result": "0.064 ± 0.0047"}, {"measurement": "peptide microarray binding signal", "setting": "[3]; [7]", "result": "0.0111 ± 0.0022"}, {"measurement": "peptide microarray binding signal", "setting": "[3]; [8]", "result": "0.0146 ± 0.00068"}, {"measurement": "peptide microarray binding signal", "setting": "[4]; [7]", "result": "0.011 ± 0.00081"}, {"measurement": "peptide microarray binding signal", "setting": "[4]; [8]", "result": "0.00899 ± 0.0016"}]}
{"binder": "B3", "values": [{"measurement": "peptide microarray binding signal", "setting": "[1]; peptide modifications: H3R8me2s H3K9me1, binder concentration: 50 nM", "result": "0.0141 ± 0.0025"}, {"measurement": "peptide microarray binding signal", "setting": "[1]; peptide modifications: H3R8me2s H3K9me1, binder concentration: 500 nM", "result": "0.0312 ± 0.016"}, {"measurement": "peptide microarray binding signal", "setting": "[2]; peptide modifications: H3R8me2s H3K9me1, binder concentration: 10 nM", "result": "0.0334 ± 0.0012"}, {"measurement": "peptide microarray binding signal", "setting": "[2]; peptide modifications: H3R8me2s H3K9me1, binder concentration: 100 nM", "result": "0.0522 ± 0.0014"}, {"measurement": "peptide microarray binding signal", "setting": "[3]; [9]", "result": "0.0185 ± 0.0025"}, {"measurement": "peptide microarray binding signal", "setting": "[3]; [10]", "result": "0.0237 ± 0.00078"}, {"measurement": "peptide microarray binding signal", "setting": "[4]; [9]", "result": "0.0146 ± 0.0028"}, {"measurement": "peptide microarray binding signal", "setting": "[4]; [10]", "result": "0.0153 ± 0.0016"}]}
{"binder": "B4", "values": [{"measurement": "peptide microarray binding signal", "setting": "[1]; peptide modifications: H3S10ph H3K14me2, binder concentration: 50 nM", "result": "0.0068 ± 0.00015"}, {"measurement": "peptide microarray binding signal", "setting": "[1]; peptide modifications: H3S10ph H3K14me2, binder concentration: 500 nM", "result": "0.015 ± 0.00086"}, {"measurement": "peptide microarray binding signal", "setting": "[2]; peptide modifications: H3S10ph H3K14me2, binder concentration: 10 nM", "result": "0.00597 ± 0.00047"}, {"measurement": "peptide microarray binding signal", "setting": "[2]; peptide modifications: H3S10ph H3K14me2, binder concentration: 100 nM", "result": "0.0125 ± 0.0027"}, {"measurement": "peptide microarray binding signal", "setting": "[3]; [11]", "result": "0.00874 ± 0.00064"}, {"measurement": "peptide microarray binding signal", "setting": "[3]; [12]", "result": "0.0077 ± 0.0015"}, {"measurement": "peptide microarray binding signal", "setting": "[4]; [11]", "result": "0.00565 ± 0.00062"}, {"measurement": "peptide microarray binding signal", "setting": "[4]; [12]", "result": "0.00294 ± 0.00015"}]}
{"binder": "B5", "values": [{"measurement": "peptide microarray binding signal", "setting": "[1]; peptide modifications: H3T11ph H3K14me1, binder concentration: 50 nM", "result": "0.00301 ± 0.00011"}, {"measurement": "peptide microarray binding signal", "setting": "[1]; peptide modifications: H3T11ph H3K14me1, binder concentration: 500 nM", "result": "0.00562 ± 0.00013"}, {"measurement": "peptide microarray binding signal", "setting": "[2]; peptide modifications: H3T11ph H3K14me1, binder concentration: 10 nM", "result": "0.00466 ± 0.00013"}, {"measurement": "peptide microarray binding signal", "setting": "[2]; peptide modifications: H3T11ph H3K14me1, binder concentration: 100 nM", "result": "0.00496 ± 0.00066"}, {"measurement": "peptide microarray binding signal", "setting": "[3]; [13]", "result": "0.00106 ± 2.3e-05"}, {"measurement": "peptide microarray binding signal", "setting": "[3]; [14]", "result": "0.0012 ± 3.2e-05"}, {"measurement": "peptide microarray binding signal", "setting": "[4]; [13]", "result": "0.00112 ± 2.3e-05"}, {"measurement": "peptide microarray binding signal", "setting": "[4]; [14]", "result": 0.000807}]}
